Source: PubChem BioAssay (National Center for Advancing Translational Sciences (NCATS))
A selection: hits, their analogues and other compounds. The true share with any hit is near 19%.
DT40 TDP1 CPT – growth inhibition of DT40 Tdp1-/-;hTDP1 cells with camptothecin (screen for TDP1 inhibitors); chicken DT40 Tdp1-/-;hTDP1 cells + 20 nM CPT, ATP luminescence, 48 h; Potency, µM (titrated, usually from 46.2 µM), without a hit: at the top dose activity change, negative = growth inhibition, actives largely listed as inhibitors; 420,000 compounds, 12% hits; also: potency is read from the fitted curve at half-maximal effect; nearly all actives have a fitted effect of over 55% in size
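Chicken DT40 Tdp1-/- cells complemented with human TDP1, 400 cells/well, exposed to compounds plus 20 nM camptothecin for at least 48 h at 37 C; viability read as ATP content by CellTiter-Glo luminescence.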
DT40 TDP1 no CPT – qHTS for Inhibitors of human tyrosyl-DNA phosphodiesterase 1 (TDP1): qHTS in cells in absence of CPT; DT40 Tdp1-/- hTDP1 cells, no CPT, ATP luminescence, 48 h; Potency, µM (top dose mostly 46.2 µM), without a hit: at the highest dose activity change, negative = growth inhibition, actives largely listed as inhibitors; 420,000 compounds, 15% hits; AID 686978, 2013; also: potency is read from the fitted curve at half-maximal effect; nearly all actives have a fitted effect of over 55% in size
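Growth kinetics read by CellTiter-Glo luminescence after ≥48 hr at 37 °C. Cells: DT40 Tdp1-/- stably carrying human TDP1, 400 per well, compound exposure in the absence of CPT (DMSO vehicle).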
IL1B secr inh – inhibitors of inflammasome signaling (IL-1 beta secretion); THP-1 LPS/ATP IL-1B secretion, AlphaLISA, 16 h; active compounds read low; activity change, % at 57.5 µM; 360,000 compounds, 4.7% hits; AID 743279; in the data active = activity change below about -50%; inconclusive = mostly about -30% to -49%
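THP-1 cells pretreated 1 hr with compounds (up to 57.5 uM final), then stimulated with LPS (250 ng/mL final) plus ATP (1.25 mM final); secreted IL-1B measured by AlphaLISA after 16 hr, decreased signal indicating inhibition.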
HT1080 IDH1KD tx – HT-1080 IDH1 knockdown cell toxicity (counter line) | HT-1080 IDH1 knockdown viability, ATP luminescence, 48 h | Potency, µM (highest dose often 46.1 µM), for the others: at the highest dose activity, negative = toxicity, most hits filed as cytotoxic | 360,000 compounds, 2% hits | AID 686971;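 also: potency is read from the fitted curve at half-maximal effect; 0% = DMSO wells and -100% = cell-free medium wells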
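HT-1080-IDH1KD cells (IDH1 knocked down), 750/well in RPMI with 5% FBS, treated with compound 48 h at 37 degrees C. Viability by CellTiter-Glo luminescence, normalised to DMSO and no-cell wells; concentration-response curves classed.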
HT1080-NT tox – kills 2HG-producing HT-1080-NT fibrosarcoma cells | Potency, µM (highest dose often 46.1 µM), for inactives: at the top dose activity, negative = less viability, hits mostly cytotoxic | HT-1080-NT fibrosarcoma viability, CellTiter-Glo ATP luminescence, 48 h | 360,000 compounds, 1.6% hits | AID 686970;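 also: NT is the 2HG producing partner of a matched IDH1 knockdown line; potency is read from the fitted curve at half-maximal effect; 0% = DMSO-treated cells and -100% = media-only wells without cells; nearly all actives have a fitted effect of over 55% in size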
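HT-1080-NT; 750 cells/well; 5% FBS RPMI; 48 h compound, 37 degrees C; CellTiter-Glo luminescence; curve fitting and curve-class assignment.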
An asterisk follows results filed as active; ? = inconclusive; . = not tested or not shown; [ ] = dose if it differs, or a comment. Unless noted, calls follow the shape of the dose curve; as a rule, active = well fitted curve in the direction sought with a large enough effect; inconclusive = small, poorly fitted or top-dose-only effect, or another doubt; inactive = no such curve, though single readings can be large; an effect the other way counts as inactive or inconclusive. Unless noted, % is scaled to controls: 0 for no effect and ±100 for the full control effect.

SMILES | DT40 TDP1 CPT | DT40 TDP1 no CPT | IL1B secr inh | HT1080 IDH1KD tx | HT1080-NT tox
Cc1nc2cc(C)c(C)cc2s1 | -6.1% | -5.1% | -4.8 | 13.7% | 16.7%
CCOc1ccc2nc(N/C(N)=N/C(=S)Nc3cccc(OC)c3)nc(C)c2c1 | ? | ? | -55.0* | 8.9% | -2.3%
CC(=O)c1ccc(OCCCC(=O)NCc2nnc3ccccn23)cc1 | 9.7% | 1.0% | 10.8 | 2.3% | 10.1%
Cc1ccccc1CN1CCCOCCS1(=O)=O | -2.3% | ? | -0.9 | 10.1% | 14.1%
CC(=O)C1=C(O)C(=O)N(Cc2ccccc2)C1c1ccc(Cl)cc1 (stereo not drawn) | 25.1% | -8.6% | 45.9 | -7.4% | -1.3%
CCOc1ccc(NC(=O)CSc2nc(C)cc(C)n2)cc1 | ? | ? | 19.6 | 17.8% | -2.2%
CC(=O)OC1CCC2(C)C(CCC3C2CC(=O)C2(C)C3CC(C(C(C)=O)C(C)=O)C2C(C)=O)C1 (stereo not drawn) | ? | ? | 16.0 | 0.6% | 0.0%
CC1Cc2nc(SCC(=O)NCC3CCCO3)n(Cc3ccccc3)c(=O)c2S1 (stereo not drawn) | 1.3% | -15.5% | -10.3 | -3.8% | 6.6%
CC(=O)NC(CCc1ccc(Cl)c(Cl)c1)c1cccc(O)c(=O)c1 (stereo not drawn) | 23.1µM* | 7.31µM* | 139.0 | ? | ?
O=C(c1ccccc1)c1ccc2nc(-c3ccc(NC(=O)c4ccccc4F)cc3)[nH]c2c1 | 3.66µM* | 3.26µM* | 16.7 | ? | ?
Cc1ccccc1N1CCN(C2CCCN(C(=O)c3cn4cccc(C)c4n3)C2)CC1 (stereo not drawn) | 23.1µM* | 8.2µM* | 0.0 | -28.6% | 7.0%
CC1Cc2cc(S(=O)(=O)N3CCN(c4ccccc4)CC3)ccc2N1C(=O)C1CC1 (stereo not drawn) | ? | ? | -5.7 | 0.9% | -0.9%
CC(C)(C)c1ccc2c(c1)OC(C(=O)N/N=C\c1ccncc1)CO2 (stereo not drawn) | ? | ? | . | -25.0% | -6.8%
CCn1c(CSCc2ccc(C)cc2)nnc1SCC(=O)N1CCN(c2ccccc2)CC1 | -51.9% | 20.6µM* | -8.1 | ? | -4.5%
CSc1ncc(C(=O)N2CCN(c3cc(C)ccc3C)CC2)c(C)n1 | 20.6µM* | ? | . | . | .
Cc1ccc(S(=O)(=O)NNC(=O)CCC(=O)Nc2ccccc2Cl)cc1 | -3.8% | -3.8% | -12.8 | -0.2% | -1.7%
CCN(CC)C(=O)CSc1nc(Cc2ccccc2)nc2ccccc12 | ? | ? | -21.7 | -8.8% | -1.7%
Cc1ccc(N2CCN(C(=O)Nc3cn(CC(C)C)c(=O)c4ccccc34)CC2)c(C)c1 | 10.3µM* | 10.3µM* | . | . | .
COc1cc(SC)ccc1C(=O)N1CCN(S(=O)(=O)/C=C/c2ccccc2)CC1 | ? | -29.0% | 0.0 | -13.3% | -2.2%
CCOC(=O)c1c(-n2c(C)cc(C=O)c2C)sc2c1CCCC2 | 15.8µM* | ? | -56.4* | ? | -22.2%
O=S1(=O)CCOC[C@H](CC2CCCCC2)N1Cc1ccccc1 | ? | ? | 1.9 | 4.4% | 17.4%
O=C1C2C(c3cccc(/C=C/c4ccccc4)c3)CC=CC2C(c2ccc(C(F)(F)F)cc2)N1Cc1ccccc1 (stereo not drawn) | 14.6µM* | ? | 53.5 | -2.7% | -5.8%
O=C(CN1C(=O)NC(CCc2ccccc2)C1=O)Nc1ccc(F)c(F)c1F (stereo not drawn) | 25.9µM* | ? | -12.9 | 1.1% | -4.8%
COc1cc([N+](=O)[O-])cc(/C=N/NC(=O)C(C)Nc2ccccc2C)c1O (stereo not drawn) | 14.6µM* | 18.4µM* | 0.9 | ? | -27.8%
CC1(c2ccccc2)NC(=O)N(CC(=O)Nc2ccc([N+](=O)[O-])cc2)C1=O (stereo not drawn) | 25.9µM* | ? | -11.6 | ? | ?
SMILES | DT40 TDP1 CPT | DT40 TDP1 no CPT | IL1B secr inh | HT1080 IDH1KD tx | HT1080-NT tox
OC1CCCN(c2c3c(nc4cc(-c5cccc(Cl)c5)nn24)CCC3)C1 (stereo not drawn) | 18.4µM* | ? | -101.7* | -17.9% | ?
Cc1ccc(S(=O)(=O)Nc2ccc(Cl)cc2C(=O)c2ccc(F)cc2)cc1 | -8.9% | -21.6% | 0.3 | 16.0% | 9.3%
Cc1cc(SCC(=O)Nc2nsc(-c3ccc(C(C)(C)C)cc3)n2)nc2ccccc12 | ? | -99.4% | . | . | .
Cc1ccc(S(=O)(=O)NC(=O)C2(C)CCN2C(=O)C2(c3ccc(Cl)cc3)CC2)cc1 (stereo not drawn) | -6.5% | -8.2% | 12.1 | -0.5% | 0.8%
CN1CCN(c2ccc(NC(=O)c3ccc(-c4ccc(Br)cc4)o3)cc2)CC1 | ? | 29.1µM* | -91.5* | 23.1µM* | 14.6µM*
Cc1[nH][nH]c(=O)c1N=Nc1ccc(S(N)(=O)=O)cc1 | -17.7% | -4.1% | 24.9 | -1.3% | 2.7%
O=C(O)CNc1nc(-c2ccccc2)nc2ccccc12 | -6.8% | -15.0% | 20.3 | -2.9% | 1.9%
CC(C)C(=O)C1=Cc2cc([N+](=O)[O-])ccc2OC1N1CCOCC1 (stereo not drawn) | ? | 25.9µM* | -16.2 | -19.4% | -22.4%
Cc1cc(C(=O)N2CC(C)CC(C)C2)n(-c2ccccc2)n1 (stereo not drawn) | 10.3µM* | 8.2µM* | -9.1 | -3.4% | 16.4%
O=C(c1cc(COc2ccc(F)cc2F)on1)N1C[C@H]2CC[C@H]1C2 | ? | ? | -17.9 | -4.9% | -3.9%
COCCCNc1nc2ccccc2[nH]c1=O | -6.0% | 20.3% | 6.7 | 0.6% | 6.3%
CC(=O)c1ccc(NC(=O)c2cc(S(=O)(=O)N3CCOCC3)ccc2C)cc1 | ? | ? | 30.3 | 11.5% | 16.8%
CC(C)NC(=O)CC(=O)NN=C1CCCCC1 | 27.4% | -1.0% | 14.4 | -2.9% | 16.7%
O=C(Cn1cc([N+](=O)[O-])nc1[N+](=O)[O-])N1CCN(c2ccccc2)CC1 | 16.4µM* | ? | ? | 25.9µM* | -20.9%
Cc1ccc(C)c(Nc2nn3c(=O)c4ccc(C(=O)NCc5cccs5)cc4nc3s2)c1 | ? | 14.6µM* | . | . | .
COc1ccc(N(C)S(=O)(=O)c2cccc(C(=O)NC3CCC(C)CC3)c2)cc1 (stereo not drawn) | ? | 16.4µM* | ? | -20.6% | -10.5%
CC(C)c1ccc(C2CC(c3ccc(Br)cc3)=NN2C(N)=S)cc1 (stereo not drawn) | 14.6µM* | 9.2µM* | -4.1 | ? | -23.1%
O=c1c(-c2ccccc2)nc2cnc(N3CCOCC3)nc2n1Cc1cccs1 | ? | -10.0% | . | . | .
COc1ccc(CNn2c(-c3ccccc3F)nc3ccccc3c2=O)cc1OC | ? | 18.4µM* | 0.0 | 1.7% | -0.5%
O=C(CSc1nnc(COc2ccc(Cl)cc2)o1)N(c1ccccc1)C1CCS(=O)(=O)C1 (stereo not drawn) | ? | 13µM* | -17.0 | -22.6% | -15.8%
